For 9 compounds, outcome results are on record in PubChem BioAssay (Tox21).

Results filed as inconclusive are left out. The source made the active and inactive calls. Calls come from the whole dose curve.

Sequence of Thyrotropin receptor (Homo sapiens) (P16473 whole entry, looked up): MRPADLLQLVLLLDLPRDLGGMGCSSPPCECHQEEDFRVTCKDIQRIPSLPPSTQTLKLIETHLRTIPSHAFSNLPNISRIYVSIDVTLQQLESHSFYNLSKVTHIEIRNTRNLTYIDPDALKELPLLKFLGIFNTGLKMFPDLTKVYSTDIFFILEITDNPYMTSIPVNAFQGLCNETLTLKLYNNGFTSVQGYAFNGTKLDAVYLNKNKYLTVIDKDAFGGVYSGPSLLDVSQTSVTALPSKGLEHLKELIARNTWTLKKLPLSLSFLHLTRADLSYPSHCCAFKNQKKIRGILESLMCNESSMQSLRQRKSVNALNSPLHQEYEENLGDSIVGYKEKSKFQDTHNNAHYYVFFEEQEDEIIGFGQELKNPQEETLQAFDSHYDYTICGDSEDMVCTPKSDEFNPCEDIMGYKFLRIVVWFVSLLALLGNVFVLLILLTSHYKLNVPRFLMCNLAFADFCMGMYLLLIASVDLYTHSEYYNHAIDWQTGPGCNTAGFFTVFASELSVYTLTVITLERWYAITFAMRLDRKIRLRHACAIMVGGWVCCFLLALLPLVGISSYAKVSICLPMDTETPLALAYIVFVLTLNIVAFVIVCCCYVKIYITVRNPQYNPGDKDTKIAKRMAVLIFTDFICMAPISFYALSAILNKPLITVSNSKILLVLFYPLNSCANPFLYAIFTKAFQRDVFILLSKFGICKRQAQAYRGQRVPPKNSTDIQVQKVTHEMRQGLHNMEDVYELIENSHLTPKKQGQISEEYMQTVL

For the assay, the target named is Thyrotropin receptor (Homo sapiens) (UniProt P16473). As to the kind of experiment: qHTS assay to identify small molecule antagonists of the thyroid stimulating hormone receptor (TSHR) signaling pathway (AID 1259385). Note: nearly all actives have a fitted effect of over 20% in size. Particulars: TSHR-HEK293 cAMP HTRF, TSH-stimulated antagonist mode; series mostly up to 92.4 µM. The gist of the method:
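Antagonist mode: compound-treated TSHR-expressing HEK293 cells were stimulated with 1.5 ng/mL TSH (final) in presence of Ro20-1724 for 30 min at RT. HTRF cAMP detection after 1 h; each compound tested at 15 concentrations, triplicate.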
(In general: Quantitative high-throughput screening tests each substance at several concentrations.)
In the case of `CCCCOC(=O)CCCCCCCCC(=O)OCCCC`, the result was inactive.
The value for `COC1=CC(=O)C[C@@H](C)[C@]12Oc1c(Cl)c(OC)cc(OC)c1C2=O` was “inactive”.
Consider `COC(=O)c1ccc(O)cc1`, for which the result was inactive.
The value for `CC(C)(C)NCC(O)c1ccc(O)c(CO)c1` (centres undefined) was “inactive”.
Consider `Cc1c(N(C)C)c(=O)n(-c2ccccc2)n1C`, for which the call was inactive.
For `CC(=O)OC/C=C(C)/C=C/C=C(C)/C=C/C1=C(C)CCCC1(C)C`, the call was inactive.
`Cc1ccc(O)c(-n2nc3ccccc3n2)c1`: the compound was classed as inactive.
The value for `C=C(C)OC(C)=O` was “inactive”; that for `C=CCOC(=O)CC(C)C` was “inactive”.
